Pf growth 96h: Primary qHTS for delayed death inhibitors of the malarial parasite plastid, 96 hour incubation | 320,000 tested, 6.9% active | Potency, µM (series often up to 28.7 µM), without a hit: at the highest dose activity change, negative = inhibition, usual class: inhibitors | P. falciparum luciferase reporter growth, 96 h; note: potency is the fitted concentration of half-maximal effect; % is set by controls: 0 for no effect and ±100 for the full control effect
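Plates of compound plus infected erythrocytes (2% hematocrit, 0.05% parasitemia final) incubate 96 hours, 37 C, 5% CO2. Detection reagent added; reduced luminescence from the parasites' luciferase reporter flags inhibition.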
Shiga toxin inh: A qHTS for Small Molecule Inhibitors of Shiga Toxin | AID 2315, 2010 | 290,000 tested, 9.2% active | Vero cells, Shiga toxin protein synthesis inhibition reporter | inhibition, % at 38.7 µM; in the data active = inhibition mostly above about 28%, no sharp cut-off; inactive = mostly below about 43%; note: 0% is about no effect
Cycloheximide cs: Cycloheximide Counterscreen for Small Molecule Inhibitors of Shiga Toxin | cell reporter, cycloheximide protein synthesis inhibition counterscreen | max response, % | 300,000 tested, 12% active | AID 2314, 2010; in the data active = max response mostly above about 13%, no sharp cut-off; inactive = mostly below about 14%; note: read at 38.3 µM for the half of the compounds with a filed dose; 0% is about no effect
Pf growth 48h: Primary qHTS for delayed death inhibitors of the malarial parasite plastid, 48 hour incubation. Potency, µM (doses to about 28.7 µM), inactives show top-dose activity change, negative = inhibition, hits mostly inhibitors. 310,000 tested, 5.9% active. P. falciparum luciferase growth in erythrocytes, 48 h; note: potency is the fitted concentration of half-maximal effect; % is set by controls: 0 for no effect and ±100 for the full control effect
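Cell-based growth assay: transgenic P. falciparum expressing firefly luciferase, cultured in red cells within RPMI 1640 containing 0.5% w/v Albumax, 24 mM bicarbonate and gentamycin. A drop in luciferase activity indicates inhibition.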
Active calls of the source: *; i = inactive; ? = inconclusive; . = no result given; [ ] = dose if it differs, or a comment. Shown are actives, neighbours in structure and some others; about 21% of the full set was active somewhere. Unless noted, calls come from the whole dose curve; as a rule, active = well fitted inhibition curve with a large enough effect; inconclusive = small, poorly fitted or top-dose-only effect, or another doubt; inactive = no such curve, though single readings can be large or run the other way.

SMILES | Pf growth 96h | Shiga toxin inh | Cycloheximide cs | Pf growth 48h
CCCCCN(C(=O)CCC(=O)OCC(=O)N1CCC(C)CC1)c1c(N)n(CCCC)c(=O)[nH]c1=O | 44.7% | . | . | 15.1%
C[C@@H]1CCC[C@]2(C)CCCC[C@@]12O | . | -5.1 | -2.9 | .
COCCCNC(=O)C1CCN(C(=O)c2cc3sccc3n2Cc2ccc(F)cc2)CC1 | ? | -12.8 | -2.0 | .
Cc1ccc(NC(=O)CN2C(=O)N/C(=C/c3ccccc3OCc3cccc(C(=O)O)c3)C2=O)cc1 | -1.1% | 47.6* | 43.2* | 64.8%
COc1ccc(C2C(C(=O)NCc3ccccn3)CCC(=O)N2c2cc(OC)c(OC)c(OC)c2)cc1 (stereo not given) | 11.7µM* | 94.2* | 39.9* | 15.0%
O=[N+]([O-])c1ncccc1OCc1ccc(-c2ccccc2)cc1 | 2.8% | 40.8 | 18.7* | -1.6%
O=C(O)COc1ccccc1/C=N/NC(=O)c1cc(-c2ccccc2)nc2ccccc12 | 2.8% | 2.9 | -3.0 | -5.4%
Cc1ccc(S(=O)(=O)N(C)CC(=O)Oc2ccc(-c3nnco3)cc2)cc1 | 19.5% | . | . | -6.2%
O=C(COc1ccc(Cl)cc1)Nc1nc(-c2cccs2)cs1 | 19.2% | 13.8 | 9.2 | 9.3%
CCc1cc2c(SCC(=O)c3cccs3)ncnc2s1 | 104.1% | -14.9 | 15.9* | -8.2%
O=C(CNCc1ccccc1)Nc1ccc(Cl)cc1 | 76.2% | 78.6* | 28.4* | -7.2%[0.00184 µM]
COc1ccc2c(c1OC)C(=O)N(c1cccc(C)c1)C2 | -19.9% | 49.1* | 41.0* | 172.2%
Cc1cc(C)nc(N2CCCC(C(=O)NCc3cccs3)C2)n1 (stereo not given) | ? | 24.1 | -5.0 | 5.0%
COCCNC(=S)N/N=C(\C)c1ccc(OC)cc1 | -10.3% | -2.5 | -3.2 | -21.3%
COCCOc1ccc(C(F)(F)F)cc1NC(=O)COC(=O)C12CC3CC(CC(O)(C3)C1)C2 | ? | -10.2 | -1.4 | 2.33µM*
COC(=O)c1ccc(C23CC4(C2)[C@H](CN(Cc2ccc(C(F)(F)F)cc2)[C@@H]4c2ccccc2)C3c2ccc(C(F)(F)F)cc2)cc1 (stereo not given in full) | 10.4µM* | 1.7 | -3.6 | ?
Cc1cccc(-c2nc(CS(=O)CC(=O)N3CCN(C)CC3)c(C)o2)c1 (stereo not given) | 7.38µM* | -12.3 | -5.3 | .
COCCNC(=O)COC(=O)C1=Cc2ccccc2OC1 | ? | -4.3 | 13.2 | 6.0%
C/C(=N\Nc1nc(C)cc(C)n1)c1ccc(N2CCOCC2)cc1 | ? | 20.3 | 17.1 | ?
CSc1nc(N(C)C)nc(N2CC(=O)N(CCNS(=O)(=O)c3ccc(C)cc3)C2=N)n1 | ? | -3.3 | -3.6 | ?
Cc1noc(C)c1-c1ccc2ncnc(NCc3cccn3C)c2c1 | . | -5.7 | 1.0 | .
O=C(CCNC(=O)Cn1ccc2ccccc2c1=O)NCc1ccccn1 | ? | -9.9 | -1.8 | 15.8%
Cc1ccc(-n2nnnc2SC(C(=O)c2c[nH]c3ccccc23)c2ccccc2)cc1 (stereo not given) | 1.47µM* | -9.0 | -1.8 | ?
CN(C)S(=O)(=O)c1cccc(C(=O)NCCOC(=O)c2cc(F)c(F)cc2Cl)c1 | 11.0% | -3.9 | -4.6 | 8.3%
O=C(Nc1ccc2ccccc2c1)C(=O)C1C(=O)Nc2ccccc21 (stereo not given) | 95.1% | 66.3* | 31.6* | 47.6%
SMILES | Pf growth 96h | Shiga toxin inh | Cycloheximide cs | Pf growth 48h
CN(NC(=O)c1ccccc1Cl)c1ncc(C(F)(F)F)cc1Cl | -2.0% | 0.0 | -0.4 | 1.2%
O=C(N=C1SC2CS(=O)(=O)CC2N1CCc1ccccc1)C1CCCCC1 (stereo not given) | -1.3% | -9.9 | -1.1 | -3.6%
Cc1ccc(C(=O)C(C)OC(=O)Cn2[nH]c(=O)c3ccccc3c2=O)cc1C (stereo not given) | 49.3% | 6.6 | 4.0 | 31.1%
Cc1sc2nc3ccc(N4CCCCC4)nn3c(=O)c2c1C | ? | 67.7* | 30.3* | ?
O=C(Nc1ccc2c(c1)OCO2)N1CCC(CO)(CC2CCCCO2)CC1 (stereo not given) | -6.8% | 46.1* | 17.0* | -14.2%
Oc1ccc(Cl)cc1-c1cc(-c2ccccc2)n[nH]1 | -28.7% | 31.4 | 17.6* | 7.38µM*
CC(C)CC(=O)N1CCC(N(CCc2ccccc2)Cc2ccccc2)CC1 | -19.1% | -3.5 | 0.6 | ?
CN(CCOc1ccccc1)C(=O)C1CCC(=O)N(CCCN2CCCC2=O)C1 (stereo not given) | ? | -4.8 | -2.5 | 7.7%
O=C(NNC(=S)Nc1cccc(Cl)c1)c1ccccc1 | ? | 41.6* | 26.6* | 11.5%
COc1cccc(-c2nc(-c3cccs3)no2)c1 | 390.2% | 57.0* | 43.1* | 258.5%
O=C(CN1CCN(S(=O)(=O)c2ccccc2)CC1)Nc1ccccc1C(=O)c1ccccc1 | 4.65µM* | -13.4 | -2.6 | 13.1µM*

Screening data: PubChem, National Center for Advancing Translational Sciences (NCATS)
